Experimental data from PubChem BioAssay (EPA / NIEHS).
The source made the active and inactive calls. How the source made its calls: active means hit-call score of the fitted dose curve at least 0.9, where 1 is the maximum; inactive means score below 0.9.

Key:
[1] = read-out: Monokine induced gamma interferon (MIG), CXCL9 (gene 4283); assay: BSK_hDFCGF_MIG: BioMAP Diversity Plus: hDFCGF Assay for Monokine induced gamma interferon (MIG) Biomarker Activity (AID 2283063); details: primary human foreskin fibroblasts; actives raise or lower the signal
Outline: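 Endpoint derived by bidirectional fitting relative to DMSO; MIG quantified via ELISA in primary human foreskin fibroblasts harvested 24 h after dosing.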

[2] = read-out: Matrix Metallopeptidase 1 (MMP1), MMP1 (gene 4312); assay: BSK_hDFCGF_MMP1: BioMAP Diversity Plus: hDFCGF Assay for Matrix Metallopeptidase 1 (MMP1) Biomarker Activity (AID 2283064); details: primary human foreskin fibroblasts; actives raise or lower the signal
Outline: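 Human foreskin fibroblasts exposed to chemical for 24 h; MMP1 detected by ELISA, with DMSO as baseline for bidirectional fitting.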

[3] = read-out: Vascular cell adhesion molecule 1 (VCAM1), VCAM1 (gene 7412); assay: BSK_hDFCGF_VCAM1: BioMAP Diversity Plus: hDFCGF Assay for Vascular cell adhesion molecule 1 (VCAM1) Biomarker Activity (AID 2283065); details: primary human foreskin fibroblasts; actives raise or lower the signal;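 on AC50: VCAM-1 protein level quantified by ELISA after 24 h chemical exposure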
Outline: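 Measured after 24 h chemical treatment of primary human skin fibroblasts, VCAM-1 was detected by ELISA and concentration-response analysed in both directions versus DMSO vehicle.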

[4] = read-out: Plasminogen activator inhibitor-1 (PAI1), SERPINE1 (gene 5054); assay: BSK_hDFCGF_PAI1: BioMAP Diversity Plus: hDFCGF Assay for Plasminogen activator inhibitor-1 (PAI1) Biomarker Activity (AID 2283066); details: primary human foreskin fibroblasts; actives raise or lower the signal
Outline: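 PAI-1 levels in human dermal foreskin fibroblasts were quantified by ELISA 24 h after dosing, with gain or loss analysed against DMSO. Overt cytotoxicity was checked by sulforhodamine B total-protein staining in parallel cultures.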

[5] = read-out: Intercellular Adhesion Molecule 1 (ICAM1), ICAM1 (gene 3383); assay: BSK_KF3CT_ICAM1: BioMAP Diversity Plus: KF3CT Assay for Intercellular Adhesion Molecule 1 (ICAM1) Biomarker Activity (AID 2283067); details: primary human keratinocytes with fibroblasts; actives raise or lower the signal
Outline: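 Bidirectional curve fitting against a DMSO baseline was applied to ICAM-1 ELISA signal from primary human skin co-cultures harvested 24 h after treatment, with SRB staining of parallel wells for overt cytotoxicity.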

[6] = read-out: Interferon-gamma inducible Protein 10 (IP10), CXCL10 (gene 3627); assay: BSK_KF3CT_IP10: BioMAP Diversity Plus: KF3CT Assay for Interferon-gamma inducible Protein 10 (IP10) Biomarker Activity (AID 2283068); details: primary human keratinocytes with fibroblasts; actives raise or lower the signal
Outline: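 In a primary skin co-culture of keratinocytes and fibroblasts, IP-10 is quantified by ELISA at 24 h after dosing. SRB staining of parallel wells monitors overt toxicity. Curves are fitted both directions against DMSO.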

[7] = BSK_KF3CT_SRB: Viability Assessment in the BioMAP Diversity Plus: KF3CT Assay (AID 2283069); details: primary human keratinocytes with fibroblasts;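 further: read 24 h after compound addition; fitted for both signal gain and loss against DMSO baseline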
Outline: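 Overt cytotoxicity is assessed as total protein by sulforhodamine B staining in parallel human skin co-cultures at 24 h after dosing. DMSO serves as negative control and baseline.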

[8] = read-out: Interleukin-1 alpha (IL1a), IL1A (gene 3552); assay: BSK_KF3CT_IL1a: BioMAP Diversity Plus: KF3CT Assay for Interleukin-1 alpha (IL1a) Biomarker Activity (AID 2283070); details: primary human keratinocytes with fibroblasts; actives raise or lower the signal
Outline: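 Readout is IL-1a level by ELISA, compared bidirectionally with DMSO as baseline. Cells: human keratinocytes co-cultured with foreskin fibroblasts, harvested 24 h post-dose.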

[9] = read-out: TIMP metallopeptidase inhibitor 2 (TIMP2), TIMP2 (gene 7077); assay: BSK_KF3CT_TIMP2: BioMAP Diversity Plus: KF3CT Assay for TIMP metallopeptidase inhibitor 2 (TIMP2) Biomarker Activity (AID 2283071); details: primary human keratinocytes with fibroblasts; actives raise or lower the signal
Outline: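 TIMP-2 measured by ELISA at 24 h in human keratinocyte/fibroblast primary co-cultures exposed to chemicals. Both increases and decreases were fitted against DMSO. Parallel cultures were stained with SRB for total protein as an overt-cytotoxicity check.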

[10] = read-out: Transforming growth factor beta 1 (TGFb1), TGFB1 (gene 7040); assay: BSK_KF3CT_TGFb1: BioMAP Diversity Plus: KF3CT Assay for Transforming growth factor beta 1 (TGFb1) Biomarker Activity (AID 2283072); details: primary human keratinocytes with fibroblasts; actives raise or lower the signal
Outline: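 ELISA quantifies TGF-b1 at 24 h post-dose in a primary human skin co-culture of keratinocytes and fibroblasts, with gain or loss judged against DMSO. Parallel SRB total-protein staining flags overt cytotoxicity.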

Measured: AC50

CCCCCCCCCCCO
inactive: [2] | [3] | [4] | [5] | [6] | [7] | [8] | [9] | [10]
active: [1] 32.1 µM

O=C1CCC(C2CCCCC2)CC1
active: [2] 33.3 µM | [3] 31.6 µM | [4] 31.7 µM | [6] 31.5 µM
inactive: [1] | [5] | [7] | [8] | [9] | [10]

CCCC(=O)OCCC(C)C
inactive: [1] | [2] | [3] | [4] | [5] | [6] | [7] | [8] | [9] | [10]

Oc1ccccc1
inactive: [1] | [2] | [3] | [4] | [5] | [6] | [7] | [8] | [9] | [10]

CC1=CC(=O)/C(=C(/C)O)C(=O)O1
inactive: [1] | [2] | [3] | [4] | [5] | [6] | [7] | [8] | [9] | [10]

c1ccc2ccccc2c1
inactive: [1] | [2] | [3] | [4] | [5] | [6] | [7] | [8] | [9] | [10]

c1ccc2n[nH]nc2c1
inactive: [1] | [2] | [3] | [4] | [5] | [6] | [7] | [8] | [9] | [10]

CC[C@H](NC(=O)c1cc(F)ccc1NS(=O)(=O)c1cccc2cccnc12)c1ccccc1
inactive: [1] | [2] | [3] | [4] | [5] | [6] | [7] | [8] | [9] | [10]

CN1C(=O)N(c2ccccc2Br)Cc2cnc(Nc3ccc4c(c3)OCC(CO)O4)nc21 (stereo not given)
active: [1] 22.2 µM | [2] 9.31 µM | [3] 34.1 µM | [4] 3.21 µM | [6] 21.6 µM | [7] 16.2 µM | [8] 10.4 µM | [9] 13.7 µM | [10] 15.3 µM
inactive: [5]

Cc1c2ccccc2c(C)c2c1ccc1ccccc12
active: [3] 3.97 µM | [4] 10.1 µM
inactive: [1] | [2] | [5] | [6] | [7] | [8] | [9] | [10]

CCN(Cc1cccc(S(=O)(=O)O)c1)c1ccc(C(=C2C=CC(=[N+](CC)Cc3cccc(S(=O)(=O)O)c3)C=C2)c2ccccc2S(=O)(=O)[O-])cc1
inactive: [1] | [2] | [3] | [4] | [5] | [6] | [7] | [8] | [9] | [10]

Cc1oc2c(NC(=O)c3c(Cl)cccc3Cl)cccc2c1C(C)(C)O
inactive: [1] | [3] | [5] | [6] | [7] | [8] | [10]
active: [2] 10.7 µM | [4] 14.2 µM | [9] 5.2 µM

CCCCCCCCCC(=O)O
inactive: [1] | [2] | [3] | [4] | [5] | [6] | [7] | [8] | [9] | [10]

Cc1cc2c(cc1C(F)(F)F)N(C(=O)Nc1ccc(Oc3cccnc3C)nc1)CC2
active: [6] 29.9 µM | [7] 26.4 µM | [8] 15.5 µM | [9] 23.8 µM | [10] 23.6 µM
inactive: [1] | [2] | [3] | [4] | [5]

Clc1ccccc1C(c1ccccc1)(c1ccccc1)n1ccnc1
active: [1] 8.88 µM | [2] 7.77 µM | [3] 8.14 µM | [4] 5.57 µM | [5] 11.5 µM | [6] 8.61 µM | [7] 5.3 µM | [8] 10.4 µM | [9] 10 µM | [10] 6.57 µM

CN(C[C@@H](CC[N+]12CCC(C3CCCCC3)(CC1)CC2)c1ccc(Cl)c(Cl)c1)C(=O)c1cc(C(F)(F)F)cc(C(F)(F)F)c1
active: [1] 10.3 µM | [2] 7.58 µM | [3] 7.41 µM | [4] 5.56 µM | [5] 12.3 µM | [6] 7.78 µM | [7] 6.58 µM | [8] 11.2 µM | [9] 7.76 µM | [10] 7.34 µM

O=c1[nH]sc2ccccc12
active: [1] 5.92 µM | [2] 6.98 µM | [3] 1.82 µM | [4] 3.23 µM | [5] 20 µM | [6] 31.7 µM | [7] 35.7 µM | [8] 13.7 µM | [9] 32.2 µM | [10] 30.7 µM

Clc1cc(Cl)c2c(c1)N=C1CCCCCN1C2
inactive: [1] | [2] | [3] | [4] | [5] | [6] | [7] | [8] | [9] | [10]

c1ccc(C[n+]2cccc3ccccc32)cc1
inactive: [1] | [2] | [3] | [4] | [5] | [6] | [7] | [8] | [9] | [10]
